Bioassay records as filed in PubChem.
Nrf2 ARE act – activates Nrf2 signaling; 0.31% of 410,000 active; AID 624171; Potency, µM (top dose mostly 46.1 µM), without a hit: at the highest dose activation, hits mostly activators; AREc32 ARE-luciferase reporter (MCF7-derived line), luminescence, 24 h; note: % of control where 0% means no effect; nearly all actives have a fitted effect of over 65% in size
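ARE activation measured as luciferase luminescence (Steady-Glo, 30 min RT) in AREc32_Fluc cells after 24 hr compound exposure at 37 deg C, 5% CO2; cells seeded overnight at 1000/well in OPTI-MEM, 5% FBS.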
A549 tox – counter-screen for Nrf2 inhibitors: cytotoxicity in A549 cells; A549 ARE-Fluc cells, CellTiter-Fluor viability, 18-24 h; Potency, µM (series often up to 46 µM), without a hit: at the top dose activity change, negative = cytotoxicity, usual class: inhibitors; 0.16% of 390,000 active; note: % is set by controls: 0 for no effect and ±100 for the full control effect
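Cytotoxicity counterscreen: CellTiter-Fluor fluorescence was measured in A549 ARE_Fluc cells after 18-24 h of compound exposure in a concentration series. The subsequent BugLite luminescent read reports ARE-luciferase activity.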
Nrf2 block – inhibitors of Nrf2 signaling | A549 ARE-Fluc reporter, luciferase luminescence, 18-24 h | Potency, µM (top dose mostly 46 µM), for the others: at the top dose activity change, negative = inhibition, usual class: inhibitors | 2.1% of 360,000 active | AID 504444; note: % is set by controls: 0 for no effect and ±100 for the full control effect; nearly all actives have a fitted effect of over 60% in size
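A549 ARE_Fluc cells, 5000/well, 5% FBS OPTI-MEM; compounds in dose-response, 18-24 h at 37 °C/5% CO2; CellTiter-Fluor viability read (Ex 405/Em 525), then BugLite luciferase luminescence = Nrf2 activity.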
Epigenetic derep – derepresses silenced GFP reporter in murine cells | murine LDR cells, GFP reporter derepression, 30 h | Potency, µM (top dose mostly 53.9 µM), without a hit: at the top dose GFP activation, usual class: activators | 0.2% of 280,000 active; note: % of control where 0% means no effect; nearly all actives have a fitted effect of over 60% in size
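Murine LDR cells bearing a silenced CMV-driven GFP reporter were exposed to compound for 30 h at 37 C. After PBS washes, GFP-positive cells (20-120 um objects) counted by laser-scanning microplate cytometry.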
PINK1 modulator – modulators of PINK1 expression. AID 624263. PINK1 immunofluorescence, high-content cytometry, 24 h. 0.2% of 410,000 active. Potency, µM (series often up to 76.6 µM), inactives show top-dose activation (PINK1 increase), actives largely listed as activators; active = well fitted activation curve with a large enough effect; inconclusive = small, poorly fitted or top-dose-only effect; cell line not stated here; note: % of control where 0% means no effect; nearly all actives have a fitted effect of over 65% in size
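Cells are seeded, rested 12 hours, then given compound at five concentrations or DMSO for 24 hours. After fixation, blocking and antibody staining, PINK1 amount and mitochondrial localization are scored; CCCP serves as control.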
* hit, by the source's call; ? = inconclusive; nt = no result given; [ ] = another dose, or the depositor's remark. Compounds with a hit are over-represented: about 2.4% of the library has one in this group of screens. Unless noted, calls come from the whole dose curve; as a rule, active = well fitted curve in the direction sought with a large enough effect; inconclusive = small, poorly fitted or top-dose-only effect, or another doubt; inactive = no such curve, though single readings can be large; an effect the other way counts as inactive or inconclusive. Potency is the fitted concentration of half-maximal effect.

SMILES	Nrf2 ARE act	A549 tox	Nrf2 block	Epigenetic derep	PINK1 modulator
Cc1ccccc1C(=O)N1CCc2c(cnc(C)c2CNC(=O)CN2CCCCC2)C1	nt	nt	nt	nt	1%
COc1ccc2[nH]cc(/C=C/c3cc[n+](C)cc3)c2c1	6%	?	10µM*	nt	?
Clc1cc(-c2ccccc2)nc(-c2ccccc2)n1	?	1%	-3%	nt	1%
COc1ccccc1C1CN(CC(=O)NCC2OCCc3ccccc32)Cc2ccccc2O1 (configuration not stated)	nt	nt	nt	nt	0%
C=CCn1c(SCC(=O)N2CCN(c3ccc(F)cc3)CC2)nnc1-c1ccco1	0%	-14%	18µM*	0%	2%
O=C1CCc2cc(S(=O)(=O)Nc3ccc(F)c(Cl)c3)ccc2N1	nt	8%	?	nt	nt
COc1ccc(-c2nc(SCC(=O)Nc3ccccc3)c(-c3ccc(F)cc3)[nH]2)cc1OC	0%	?	15µM*	2%	14%
CCOC(=O)N/N=C\c1ccc([N+](=O)[O-])s1	-1%	?	23µM*	9%	8%
COc1ccccc1NC(=O)c1sc2nc(C)c(C(=O)Nc3ccc(C)cc3C)c(-c3ccc(C)o3)c2c1N	-1%	-1%	8%	10%	0%
CCOc1cccc(CN2CCC(n3cc(C(=O)N4CCCCC4)nn3)CC2)c1O	nt	nt	nt	nt	-1%
Oc1ccc(C[C@@H](CN2CCC[C@@H]2CN2C(=S)NC[C@@H]2Cc2ccccc2)N2C[C@H](Cc3ccccc3)N(CCc3ccccc3)C2=S)cc1	4%	nt	nt	nt	1%
Nc1ccc(/C=C/c2ccnc3ccccc23)cc1[N+](=O)[O-]	nt	nt	nt	nt	3%
CCCCN1C(=O)C(O)(CC(=O)c2ccc(C)cc2C)c2cc(Br)ccc21 (configuration not stated)	-1%	?	26µM*	2%	9%
Cc1ccccc1C(=O)NC1CCN(Cc2ccccc2)CC1	0%	0%	1%	-3%	4%
COc1ccc(N2C(=O)[C@@H]3C[C@H]2CN3Cc2ccc3nccnc3c2)cc1Cl	nt	nt	nt	nt	0%
O=C(O)c1ccc(CNCc2cccc(OCc3ccc(F)cc3)c2)cc1	0%	-12%	-12%	nt	0%
c1ncc(-c2ccoc2)c(NC2CC2)n1	nt	nt	nt	nt	0%
CCN1CCCC1CNC(=O)c1cnn(-c2ncc(C)c(-c3ccc(F)cc3)n2)c1C(C)C (configuration not stated)	nt	nt	nt	nt	-1%
SCc1nc2ccccc2[nH]1	nt	nt	nt	nt	-1%
COc1ccc(C(=O)NC(=S)NNC(=O)[C@H]2C[C@@H]2c2ccccc2)cc1OC	0%	0%	16µM*	17%	4%
CCCCCCc1cc2cc(-c3nnc(-c4ccc(C)cc4)o3)c(=O)oc2cc1O	2%	-3%	9%	2.2µM*	-1%
COc1cc(C(=O)N/N=C(\c2ccccc2)c2ccccn2)cc(OC)c1OC	0%	?	4.6µM*	4%	?
CC1=C(C(=O)OCc2ccc3c(c2)OCO3)C(c2ccccc2)NC(=O)N1 (configuration not stated)	0%	-2%	8.2µM*	7%	nt
Brc1ccsc1-c1csc(-c2ccncc2)n1	13µM*	-2%	19%	nt	-1%
CCOc1ccc(C(=O)Nc2ccc(NC(=O)c3ccco3)c(Cl)c2)cc1Br	0%	?	?	0%	?
SMILES	Nrf2 ARE act	A549 tox	Nrf2 block	Epigenetic derep	PINK1 modulator
Cc1ccc(NC(=O)c2ccc3c(c2)NC(=O)c2ccccc2S3)cc1	4%	?	16µM*	1%	10%
COC(=O)c1ccccc1NC(=O)c1ncoc1-c1ccco1	1.1µM*	5%	nt	-3%	6%
CCOC(=O)Cn1c(=O)oc2cc(S(=O)(=O)Nc3cc(OC)cc(OC)c3)ccc21	0%	0%	16%	0%	-1%
COC(=O)[C@H]1[C@H]2C[C@@H]3c4[nH]c5cc(OC)ccc5c4CCN3C[C@H]2C[C@@H](OC(=O)c2cc(OC)c(OC)c(OC)c2)[C@@H]1OC	10%	-7%	?	22µM*	6%
CCSc1nnc(SCC(=O)c2c(N)n(C)c(=O)n(C)c2=O)s1	0%	-1%	21µM*	nt	2%
COc1cccc2cc(C(=O)NCc3ccc(C)cc3)c(=O)oc12	0%	1%	-9%	nt	3%
CC(NC(=O)CSc1nc2c(c(C(F)(F)F)n1)CCc1ccccc1-2)c1ccccc1 (configuration not stated)	0%	-14%	?	2%	-1%
CC(C)Cc1nc2cc(NS(=O)(=O)N(C)C)cc(C(=O)N3CC4(C)CC3CC(C)(C)C4)c2n1C (configuration not stated)	nt	nt	nt	nt	0%
Cc1ccc(C)c(-n2[nH]c3c4c(ccc3c2=O)C(=O)c2ccccc2C4=O)c1	0%	?	23µM*	0%	-2%
CCn1ccc(C(=O)Nc2ccc(S(=O)(=O)Nc3ccccc3OC)cc2)n1	2%	-12%	15µM*	-10%	2%
CCN1CCCC1CNC(=O)c1cnn(-c2nccc(-c3cccs3)n2)c1C1CC1 (configuration not stated)	nt	nt	nt	nt	2%
Cc1ccccc1-n1c2nc(=O)n(C)c(=O)c-2cc2ccccc21	1%	3%	-17%	-3%	2%
COc1ccc(Nc2nc3nonc3nc2N2CCCCC2)cc1	4%	-10%	26µM*	-1%	1%
COc1ccc(S(=O)(=O)N2CCOCC2)cc1NC(=O)Cc1c(Cl)cccc1Cl	0%[9.22 µM]	9%	-2%	?	16%
CC(Sc1nc(N)cc(=O)[nH]1)C(=O)Nc1sc2c(c1C#N)CCCC2 (configuration not stated)	3%	-30%	13µM*	0%	2%
CN(C(=O)c1cccc(NC(=O)Cc2ccc([N+](=O)[O-])cc2)c1)C1CCCC1	-1%	-13%	23µM*	nt	2%
COc1ccccc1OCC(=O)N(Cc1nc(-c2ccc(Cl)cc2)no1)C(C)C	3%	-6%	-21%	5%	8%
CCCn1c(-c2cccs2)nc2nc3ccccc3nc21	4.5µM*	-4%	19%	-1%	0%
COc1ccccc1N1CCN(C(=O)c2ccc3c(=O)n(Cc4ccc5c(c4)OCO5)c(=O)[nH]c3c2)CC1	0%	-9%	15µM*	nt	3%
CSc1nc(SCC(=O)NCc2ccco2)c2c3c(sc2n1)COC(C)(C)C3	6%	-14%	nt	-5%	13µM*
COc1cc2c(C#N)c(N3CCN(c4ccccc4OC)CC3)nc(N)c2c(N)n1	0%	?	16µM*	0%	-1%
O=S(=O)(NCc1ccc2c(c1)OCO2)c1ccc2c(c1)oc1ccccc12	3%	-15%	21µM*	-3%	nt
COc1ccc(CCNC(=O)C(=O)NCC(c2ccco2)S(=O)(=O)c2ccc(C)cc2)cc1 (configuration not stated)	1%	1%	nt	?	11%
CN(C(=O)c1cccc(NC(=O)Cc2ccc(NC(=O)C3CCCN(C(=O)CCc4ccccc4)C3)cc2)c1)C1CCCCC1 (configuration not stated)	5%	-12%	10µM*	nt	-1%
